assay: resazurin metabolic signal in HepG2 cells – cell-based, resazurin fluorescence, 24 h, PK04 Diversity Set, profiling panel (AID 1172); details: HepG2 viability, higher = more signal; also: test concentration not given here

Compared with C=C(COC)/C(=C/C[C@H](OC(C)=O)c1ccccc1OCCO)c1cc(C(=O)OC)ccc1OC, C=C(COC)C(=O)CC[C@@H](OC(C)=O)c1ccccc1OCCO is higher in z-score: -0.216 for the first, 0.463 for the second.

Compared with C=C(CCCC)/C(=C/C[C@H](OC(=O)c1ccncc1)c1cccc(OCCO)c1)c1cnc2ccccc2c1, C=C(CCCC)/C(=C/C[C@H](OC(C)=O)c1cccc(OCCO)c1)c1cnc2ccccc2c1 is higher in z-score: -0.0769 for the first, 0.209 for the second.

Compared with COc1ccc(C(O)C2C=CC3C(=O)N(c4ccccc4)C(=O)C3N2Nc2ccc(C#N)cc2)cc1OCc1ccccc1 (stereo unspecified), CC(=O)c1ccc(C(O)C2C=CC3C(=O)N(c4ccccc4)C(=O)C3N2Nc2ccc(C(C)C)cc2)cc1 (stereo unspecified) is higher in z-score: -1.74 for the first, -0.866 for the second.

Compared with CCOC(=O)C1=CC[C@@H](c2ccc(OC)cc2)N(S(=O)(=O)c2ccc(C)cc2)[C@H]1c1ccc(C)cc1, CC[C@@H]1C=C(C(=O)O)[C@H](c2ccc(OC)cc2)N1S(=O)(=O)c1ccc(C)cc1 is lower in z-score: 0.164 for the first, -0.896 for the second.

Compared with CC(=O)OCC1C2CC[C@H]3C(OCc4ccc(F)cc4C(F)(F)F)OC[C@]4(C)[C@H]3C2=C(CN4C(=O)OC(C)(C)C)[C@H](C)C1COC(C)=O (stereo partly specified), CN1C(=O)C2C(C1=O)C1C=C(CCCO)C2C(C2CC2)N1Cc1cccc(OC(F)(F)F)c1 (stereo unspecified) is higher in z-score: -1.11 for the first, -0.584 for the second.

Going from CC(C)(C)OC(=O)CC[C@]1(C(=O)NCC(O)CO)N=C(c2ccc(OCCCO)cc2)O[C@H]1c1ccccc1N=[N+]=[N-] (stereo partly specified) to [N-]=[N+]=Nc1ccccc1[C@@H]1OC(c2ccc(OCCCO)cc2)=N[C@]1(CCS(=O)(=O)c1ccccc1)C(=O)NCC(O)CO (stereo partly specified), the z-score rises from -0.108 to 0.396.

Going from COC(=O)[C@@]1(Cc2ccc(F)cc2)[C@H]2c3cc(C(=O)N(C)C)n(CCc4ccc(O)c(O)c4)c3C[C@H]2CN1C(=O)c1ccccc1 to COC(=O)[C@@]1(Cc2ccc(F)cc2)[C@H]2c3cc(C(=O)N(C)C)n(C)c3C[C@H]2CN1C(=O)c1ccccc1, the z-score falls from 0.515 to -0.476.

Going from COC(=O)[C@@]1(Cc2ccccc2)N=C(c2ccc(OCCCO)cc2)O[C@H]1c1ccccc1CN=[N+]=[N-] to C=CC[C@@]1(C(=O)OC)N=C(c2ccc(OCCCO)cc2)O[C@@H]1c1ccccc1N=[N+]=[N-], the z-score rises from -4.1 to -0.0361.

Compared with COc1ccc(C(=O)Nc2cccc(CN3C(=O)[C@@]4(O[C@@H](CC(=O)N5CCC[C@H]5CO)[C@H]([Si](C)(C)c5ccc(OC)cc5)[C@H]4C)c4ccccc43)c2)cc1, COc1ccc([Si](C)(C)[C@H]2[C@H](CC(=O)N3CCC[C@H]3CO)O[C@@]3(C(=O)N(Cc4ccc(N5CCCCC5=O)cc4)c4ccccc43)[C@@H]2C)cc1 is higher in z-score: -0.429 for the first, -0.369 for the second.

First: COc1ccccc1CN1C(=O)c2ccccc2[C@](Cc2ccccc2I)(C(=O)NCC(C)C)[C@@H]1c1ccc(CO)cc1
Second: CCCNC(=O)[C@@]1(Sc2ccc(C)cc2)CC(=O)N(Cc2ccccc2Cl)[C@@H]1c1ccc(CO)cc1I
The z-score of the first is lower: 0.52 for the first, 0.766 for the second.

First: C=CCNC(=O)[C@H]1[C@@H]2C(=O)O[C@@H](c3ccccc3)[C@@H](c3ccccc3)N2[C@@H](c2ccc(OCCO)cc2)[C@]12C(=O)Nc1ccc(C#CC3(O)CCCCCC3)cc12
Second: COC(=O)C(CC#Cc1ccc2c(c1)[C@]1(C(=O)N2)[C@H](c2ccccc2OCCO)N2[C@H](c3ccccc3)[C@H](c3ccccc3)OC(=O)[C@H]2[C@@H]1C(=O)N1CCc2cc(OC)c(OC)cc2C1)C(=O)OC
The z-score of the first is lower: -0.311 for the first, 0.0231 for the second.

Going from [N-]=[N+]=Nc1ccccc1C[C@@]1(C(=O)NCC(O)CO)N=C(c2ccc(OCCCO)cc2)O[C@@H]1c1ccccc1 (stereo partly specified) to C=C(CCCC)C(=O)CC[C@H](OC(=O)c1ccccc1-c1ccccc1C(=O)O)c1ccc(OCCO)cc1, the z-score falls from 0.559 to 0.359.

First: CCOC(=O)c1cn(C[C@H](Cc2ccccc2)NC(=O)N[C@H](CO)CCc2oc(C(C)=O)c(C(=O)OC)c2C(=O)OC)nn1
Second: COC(=O)[C@@]1(Cc2ccc(OC)cc2)[C@H]2c3cc(C(=O)N4CCCC4)n(CCn4cc([N+](=O)[O-])nc4C)c3C[C@H]2CN1C(=O)c1ccccc1
The z-score of the first is higher: -0.756 for the first, -0.916 for the second.

Compared with Cc1ccc(S[C@]2(C(=O)NCCCN(C)C)CC(=O)N(Cc3ccccc3C(F)(F)F)[C@@H]2c2ccc(CO)cc2I)cc1, Cc1ccc(S[C@]2(C(=O)NC3CC3)CC(=O)N(C(C)C)[C@@H]2c2ccc(CO)cc2I)cc1 is lower in z-score: 0.0689 for the first, 0.0662 for the second.

First: COCCOC(=O)N1C(=O)[C@@]2(c3cc(C#CCNC(N)=O)ccc31)[C@H](C(=O)Nc1nc3ccccc3s1)[C@H]1C(=O)O[C@H](c3ccccc3)[C@H](c3ccccc3)N1[C@@H]2c1ccccc1OCCO
Second: COCC(=C=CC[C@H](O)c1ccccc1OCCO)C[C@H](O)COCc1ccccc1
The z-score of the first is higher: 0.0277 for the first, 0.0129 for the second.

First: COc1cc(CO)cc(I)c1O[C@H]1C=C(C(=O)NCCO)C[C@@H]2O[C@H]12
Second: C=CC1c2cc(O)c(OC)cc2CCN1C (stereo unspecified)
The z-score of the first is lower: -0.876 for the first, -0.582 for the second.

First: CC(=O)NCCCC[C@@H]1NC(=O)[C@H]2C[C@@H](C(=O)NCCCCCCNC(=O)CS)[C@@H](c3cccc(OCCO)c3)N2C1=O
Second: O=C(NC1CC1)[C@@H]1c2ccccc2C(=O)N(Cc2cc(C(F)(F)F)cc(C(F)(F)F)c2)[C@H]1c1ccc(CO)cc1
The z-score of the first is lower: -0.0625 for the first, -0.0465 for the second.

Compared with CCC(CC)C(O)C1C=CC2C(=O)N(c3ccccc3)C(=O)C2N1Nc1ccccc1F (stereo unspecified), Cc1ccc(F)cc1S(=O)(=O)N[C@H]1CCN(Cc2ccc(OC(C)C)cc2)C1 is lower in z-score: 0.85 for the first, -0.757 for the second.
